Shown are actives, neighbours in structure and some others; about 1.3% of the full set was active somewhere.
Gli-Sufu block: blocks Gli-Sufu signaling in a luciferase reporter; Sufu-KO-LIGHT fibroblasts, Gli luciferase reporter luminescence; inhibition, % at 5 µM; 340,000 tested, 0.74% active;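 active means inhibition above about 55%, limit read from the data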;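 further: 0% = DMSO-treated cells and 100% = wells with medium but no cells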
COUP-TFII inh: inhibitors of human COUP-TFII (NR2F2). P24468. HEK293T NGFI-A luciferase reporter, luminescence. inhibition, % at 8.6 µM. 370,000 tested, 0.7% active;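 active means inhibition above a per-plate cutoff, mean inhibition of test wells between control levels plus 3 SD, cut at about 38% in these data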;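 further: cells cotransfected with COUP-TFII expression vector driving the NGFI-A reporter; 0% = median of COUP-TF2 test wells and 100% = reporter-only cells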
Target sequence (P24468 whole entry, looked up): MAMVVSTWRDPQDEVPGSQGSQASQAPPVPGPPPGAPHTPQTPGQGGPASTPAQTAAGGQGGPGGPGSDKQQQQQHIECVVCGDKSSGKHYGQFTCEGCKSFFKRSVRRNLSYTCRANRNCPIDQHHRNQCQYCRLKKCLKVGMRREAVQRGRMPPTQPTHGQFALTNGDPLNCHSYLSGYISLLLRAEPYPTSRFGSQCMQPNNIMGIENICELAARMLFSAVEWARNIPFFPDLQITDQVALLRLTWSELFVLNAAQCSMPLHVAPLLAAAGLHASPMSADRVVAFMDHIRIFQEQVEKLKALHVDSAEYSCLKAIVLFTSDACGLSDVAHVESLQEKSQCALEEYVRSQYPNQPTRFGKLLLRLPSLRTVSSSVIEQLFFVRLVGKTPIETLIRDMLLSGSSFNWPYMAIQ
SRC3 inh: inhibitors of human steroid receptor coactivator 3 (SRC3). Q9Y6Q9. HEK293 GAL4-SRC3 luciferase reporter, luminescence. inhibition, % at 3.6 µM. 360,000 tested, 0.17% active;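 active means inhibition above a per-campaign cutoff, the mean of all compounds plus 3 SD, cut at about 60% in these data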;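 further: 0% = DMSO-treated cells and 100% = gossypol-treated cells at 36 µM; higher means less SRC3-driven luciferase light from the GAL4 reporter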
LRH-1 inv ag: NR5A2 inverse agonism in reporter assay | HEK293T StAR-luciferase reporter, LRH-1 transfected, 24 h | inhibition, % at 3.6 µM | 360,000 tested, 0.13% active;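 active means inhibition above the mean inhibition of all tested compounds plus 3 SD, cut at about 73% in these data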;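 further: 0% = DMSO wells and 100% = reporter-only cells lacking LRH-1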
SRC1 inh: inhibits human SRC1 coactivator; Q15788; inhibition, % at 3.6 µM; AID 588354; HEK293 GAL4-SRC1 luciferase reporter, luminescence; 360,000 tested, 0.12% active;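 active means inhibition above the campaign mean plus 3 SD, with each screening campaign given its own cutoff, cut at about 60% in these data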;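 further: 0% = DMSO treated cells and 100% = gossypol at 36 µM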
NCOA2 inhibitor: inhibits human steroid receptor coactivator 2; HEK293 GAL4-SRC2 luciferase reporter, luminescence; 370,000 tested, 0.17% active; inhibition, % at 9 µM;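 active means inhibition above the mean inhibition of all tested compounds plus 3 SD, set per campaign, cut at about 52% in these data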;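 further: 0% = DMSO treated cells and 100% = cells given Gossypol at 36 µM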
Numbers without * were called inactive; · = not tested or not shown.

SMILES	Gli-Sufu block	COUP-TFII inh	SRC3 inh	LRH-1 inv ag	SRC1 inh	NCOA2 inhibitor
CCOC(=O)c1ccc(NC(=O)CN2CCc3ccccc3C2)cc1	-16	-6	4	-14	-5	-5
CCOc1ccc(-n2c(SCC(=O)c3ccc4ccccc4c3)nnc2-c2cccc(Cl)c2)cc1	·	0	·	·	·	-9
Cc1cccc(NC2=C/C(=N/S(=O)(=O)c3cccs3)c3ccccc3C2=O)c1	34	-1	-16	8	-4	11
COc1ccc(-c2csc3ncnc(Nc4ccc(O)cc4)c23)cc1	-1	-20	13	-7	-4	10
COc1ccc(N=Nc2ccc(O)c3ncccc23)cc1	61*	11	-43	-7	-30	4
O=C(COc1ccc(S(=O)(=O)NC2CCCCC2)cc1)N1CCN(c2cccc(Cl)c2)CC1	18	57*	26	16	8	25
Cc1nn(C)c(C)c1CNC(=O)c1cnn2c1NC(c1ccccc1)CC2C(F)(F)F (centres undefined)	4	-13	16	0	-20	16
CC(C)CCCCCCCCCCCCC(=O)NCC(=O)NC1C(O)C(O)C(Nc2ncnc3nc[nH]c23)OC1C(O)CO (centres undefined)	85*	·	93*	99*	95*	·
CC(C)CN1C(=O)[C@@]2(CC(=O)N(C)C2c2ccccc2)c2cc(-n3cc(CO)nn3)ccc21 (some centres undefined)	·	-15	·	·	·	6
CC(=O)Nc1cccc(-c2cc(NC(C)=O)c3ncc(-c4ccc(F)cc4)n3c2)c1	·	-15	2	36	9	54*
C=CC(=O)Nc1cccc(Nc2nc(N[C@H]3CC[C@H](N(C)C)CC3)nc3c2ncn3C(C)C)c1	76*	·	87*	98*	88*	·
COc1ccc(N(C(=O)CCl)C(C(=O)NC2CCCCC2)c2cccnc2)cc1 (centres undefined)	-4	10	70*	11	47	63*
CCN(CC)c1ccc(-c2nn3c(-c4ccccc4Cl)nnc3s2)cc1	·	-59	·	·	·	11
O=C(N/N=C/c1cc(Br)ccc1O)c1ccncc1	18	-15	70*	11	38	8
CC(=NNC(=S)N1CCN(C2CCCCCC2)CC1)c1ccccn1	65*	32	69*	65	73*	27
COc1cccc(/C=N/Nc2cc(-n3nc(C)cc3-c3ccccc3)ncn2)c1O	41	-8	39	1	5	12
C#CC(=O)N(c1ccc(OC)cc1OC)C(C(=O)NC1CCCC1)c1cccs1 (centres undefined)	57*	-15	28	36	3	16
O=C(N/N=C\c1c(O)ccc2ccccc12)c1ccc(S(=O)(=O)N2CCCCC2)cc1	85*	12	-1	2	20	-17
COC1=C(N)C(=O)c2nc(-c3nc(C(=O)O)c(C)c(-c4ccc(OC)c(OC)c4O)c3N)ccc2C1=O	89*	·	·	·	·	·
O=C(NCCc1ccccc1)C1CCC(=O)N(CCCN2CCCC2=O)C1 (centres undefined)	5	1	9	-5	5	11
CCC(C)Sc1cc(-c2nc3ccc(C)cn3c2NCc2ccccc2)ccc1OC (centres undefined)	66*	14	13	15	16	17
O=C(NCCc1ccccc1)C(c1cccs1)N(C(=O)CCl)c1ccc(Cl)cc1 (centres undefined)	95*	0	45	-6	12	43
CCCC[C@@H]1C(=O)N2N=Cc3cc4ccccc4cc3[C@H]2N2N=Cc3cc4ccccc4cc3[C@@H]12	·	-2	·	·	·	-1
Cc1ccc(C(=O)N/N=C/c2c(O)ccc3ccccc23)cn1	35	-10	74*	87*	68*	48
O=C(c1ccc(-c2ccccc2)cc1)c1ccccc1C(=O)N1CCOCC1	2	-13	-5	-13	-6	15
SMILES	Gli-Sufu block	COUP-TFII inh	SRC3 inh	LRH-1 inv ag	SRC1 inh	NCOA2 inhibitor
C=CCCC(=O)N1CCC(C(=O)NC2CCCc3ccccc32)CC1 (centres undefined)	·	1	·	·	·	-4
CC(C)(C)c1ccc(-c2nnc(SCC(=O)c3ccc4ccccc4c3)n2-c2ccc(Cl)cc2)cc1	·	10	·	·	·	-51
COc1ccc(C(O)C(CN2CCOCC2)c2ccccc2)cc1F (centres undefined)	6	-4	13	9	2	12
c1ccc(Cc2cnc(N3CCN(Cc4csc5ccccc45)CC3)nc2)cc1	·	17	·	·	·	29
O=[N+]([O-])c1cc(CN2CCN(c3ccccc3)CC2)c(O)c2ncccc12	80*	9	34	53	30	-5
CCCCCCCCC[n+]1cccc2c3ccccc3ccc21	-1	·	71*	96*	58	·
CCOC(=O)C1=NOC(C(=O)Nc2nccs2)(C(=O)C2CC2)C1 (centres undefined)	·	-3	·	·	·	-6
C[C@H]1COC(=O)[C@H](NC(=O)OCC2c3ccccc3-c3ccccc32)C/C=C\C[C@H](CC(=O)N(CCO)Cc2ccccc2)C(=O)N1	38	3	-6	-7	-1	-1
